Assay results: PubChem BioAssay (NCI)
This is part of a sample that, as a whole, favours compounds with a hit. Of some 83,000 tested, about 20% had one in any assay.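 Single-dose data. Exposure time 48 hours. Values below 10 considered active.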 Active and inactive are the calls of the source.

How the values were obtained:
Assay in all cases: NCI-60 one-dose screen, 48 h (100 = growth as untreated, 0 = no growth, -100 = all killed)
DU-145 prostate = details: 10 µM unless noted
K-562 leukemia = details: 10 µM unless noted
MALME-3M melanoma = details: 10 µM unless noted
RXF 393 renal = details: 10 µM unless noted
SF-295 CNS = details: 10 µM unless noted
UACC-257 melanoma = details: 10 µM unless noted
SK-MEL-5 melanoma = details: 10 µM unless noted
LOX IMVI melanoma = details: 10 µM unless noted
SK-MEL-2 melanoma = details: 10 µM unless noted
ACHN renal = details: 10 µM unless noted
CCRF-CEM leukemia = details: 10 µM unless noted
MOLT-4 leukemia = details: 10 µM
OVCAR-8 ovarian = details: 10 µM unless noted
IGROV1 ovarian = details: 10 µM
OVCAR-3 ovarian = details: 10 µM unless noted
NCI/ADR-RES ovarian = details: 10 µM unless noted
T-47D breast = details: 10 µM unless noted
HCC-2998 colon = details: 10 µM unless noted
SNB-19 CNS = details: 10 µM unless noted
HL-60(TB) leukemia = details: 10 µM unless noted

Measured: growth

CCOc1cc(C=C(C#N)C#N)cc(Br)c1O
inactive: DU-145 prostate 103% | K-562 leukemia 75.2% | MALME-3M melanoma 106% | RXF 393 renal 121% | SF-295 CNS 110% | UACC-257 melanoma 107% | SK-MEL-5 melanoma 105% | LOX IMVI melanoma 97.1% | SK-MEL-2 melanoma 102% | ACHN renal 106% | CCRF-CEM leukemia 102% | MOLT-4 leukemia 85.5% | OVCAR-8 ovarian 102% | IGROV1 ovarian 109% | OVCAR-3 ovarian 98.8% | NCI/ADR-RES ovarian 104% | T-47D breast 98.5% | HCC-2998 colon 99.4%

CNC(=O)Oc1cccc(N(C)C)c1
inactive: DU-145 prostate 110% | K-562 leukemia 102% | MALME-3M melanoma 101% | RXF 393 renal 103% | SF-295 CNS 99.8% | UACC-257 melanoma 93.5% | SNB-19 CNS 102% | SK-MEL-5 melanoma 99.2% | LOX IMVI melanoma 96.9% | SK-MEL-2 melanoma 83.4% | ACHN renal 104% | HL-60(TB) leukemia 103% | MOLT-4 leukemia 107% | OVCAR-8 ovarian 99.5% | IGROV1 ovarian 108% | OVCAR-3 ovarian 110% | NCI/ADR-RES ovarian 107% | T-47D breast 104% | HCC-2998 colon 111%

O=C(O)CC(Br)C(=O)CBr (stereo not given)
inactive: DU-145 prostate 111% | K-562 leukemia 105% | MALME-3M melanoma 103% | RXF 393 renal 109% | SF-295 CNS 98.2% | UACC-257 melanoma 102% | SNB-19 CNS 104% | SK-MEL-5 melanoma 106% | LOX IMVI melanoma 86.6% | ACHN renal 99% | HL-60(TB) leukemia 105% | MOLT-4 leukemia 103% | OVCAR-8 ovarian 99.4% | IGROV1 ovarian 109% | OVCAR-3 ovarian 114% | NCI/ADR-RES ovarian 111% | T-47D breast 103% | HCC-2998 colon 116%
